# Assay outcomes: PubChem, National Center for Advancing Translational Sciences (NCATS)
# An excerpt weighted towards active compounds, which were near 21% of everything screened.
# ELG1 repair inh = qHTS screen for small molecules that inhibit ELG1-dependent DNA repair in human embryonic kidney (HEK293T) cells expressing luciferase-tagged ELG1. 2.3% of 330,000 active. AID 504467, 2011. HEK293T ELG1-luciferase reporter, luminescence, 16 h; DNA damage induced by 5-fluorouridine. Potency, µM (highest dose often 46.1 µM), inactives show at the highest dose activity change, negative = inhibition, most hits filed as inhibitors; also: potency is read from the fitted curve at half-maximal effect; nearly all actives have a fitted effect of over 55% in size
#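 Cells (2,000 per well) received 5-fluorouridine plus test compound or DMSO and were incubated 16 hr at 37 °C, 5% CO2. Luciferase activity was read by luminescence 30 min after ONE-Glo addition; signal suppression marked inhibition of damage-induced ELG1 function.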
# RORg inh = qHTS for inhibitors of ROR gamma transcriptional activity | Nuclear receptor ROR-gamma (Mus musculus), P51450 | Drosophila S2 Gal4-RORgamma UAS-luciferase reporter, 20 h | Potency, µM (series often up to 53.6 µM), without a hit: top-dose activity change, negative = inhibition, most hits filed as inhibitors | 5.4% of 310,000 active; also: potency is read from the fitted curve at half-maximal effect; nearly all actives have a fitted effect of over 60% in size
# Target sequence (P51450 whole entry, looked up, the tested form may be a part): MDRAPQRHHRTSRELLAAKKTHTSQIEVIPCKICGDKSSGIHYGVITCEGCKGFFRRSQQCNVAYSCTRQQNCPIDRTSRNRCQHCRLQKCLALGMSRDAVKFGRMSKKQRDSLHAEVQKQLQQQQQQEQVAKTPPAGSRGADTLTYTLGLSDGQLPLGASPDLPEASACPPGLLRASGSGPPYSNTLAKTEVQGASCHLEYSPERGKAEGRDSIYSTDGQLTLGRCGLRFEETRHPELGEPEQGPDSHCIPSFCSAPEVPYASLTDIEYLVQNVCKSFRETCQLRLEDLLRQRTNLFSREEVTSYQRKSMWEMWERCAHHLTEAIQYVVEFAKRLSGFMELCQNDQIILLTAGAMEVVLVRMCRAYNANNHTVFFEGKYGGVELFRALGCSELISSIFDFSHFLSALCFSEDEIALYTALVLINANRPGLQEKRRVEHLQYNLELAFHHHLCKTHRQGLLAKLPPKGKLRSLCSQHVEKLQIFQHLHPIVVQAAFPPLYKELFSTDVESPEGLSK
#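 Using a luciferase readout, inhibitors were identified by reduced reporter activity in Drosophila cells coexpressing a copper-inducible Gal4–ROR gamma fusion and UAS-driven Photinus luciferase, incubated 20 hr after 700 uM copper sulfate.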
# IL-1B inflam inh = qHTS for Inhibitors of Inflammasome Signaling: IL-1-beta AlphaLISA Primary Screen | 4.7% of 360,000 active | activity change, % at 57.5 µM | AID 743279, 2014 | THP-1 LPS/ATP IL-1B secretion, AlphaLISA, 16 h; stronger effect = lower value; in the data active = activity change below about -50%; inconclusive = mostly about -30% to -49%
#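 Secreted IL-1B measured by AlphaLISA bead assay after 16 h compound exposure of THP-1 cells; compounds (final up to 57.5 uM) added 1 h before LPS (250 ng/mL) and ATP (1.25 mM) stimulation; lower signal means less secretion.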
# DT40 TDP1 CPT = qHTS for Inhibitors of human tyrosyl-DNA phosphodiesterase 1 (TDP1): qHTS in cells in presence of CPT; chicken DT40 Tdp1-/-;hTDP1 cells + 20 nM CPT, ATP luminescence, 48 h; Potency, µM (doses to about 46.2 µM), without a hit: at the top dose activity change, negative = growth inhibition, usual class: inhibitors; 12% of 420,000 active; also: potency is read from the fitted curve at half-maximal effect; nearly all actives have a fitted effect of over 55% in size
#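 Cell growth measured by CellTiter-Glo luminescence after a minimum 48 h, 37 C compound exposure with 20 nM CPT in Tdp1-knockout DT40 cells stably expressing hTDP1, seeded 400/well; qHTS titration format.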
# DT40 TDP1 no CPT = qHTS for Inhibitors of human tyrosyl-DNA phosphodiesterase 1 (TDP1): qHTS in cells in absence of CPT. DT40 Tdp1-/- hTDP1 cells, no CPT, ATP luminescence, 48 h. Potency, µM (top dose mostly 46.2 µM), without a hit: at the top dose activity change, negative = growth inhibition, hits mostly inhibitors. 15% of 420,000 active. AID 686978, 2013; also: potency is read from the fitted curve at half-maximal effect; nearly all actives have a fitted effect of over 55% in size
#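 Camptothecin absent (DMSO only). Human TDP1-complemented DT40 knockout cells, 400 cells/well, 37 °C for minimum 48 hr; ATP measured via CellTiter-Glo, 30 min dark incubation, luminescence.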
# VP16 counter = VP16 counterscreen qHTS for inhibitors of ROR gamma transcriptional activity; Drosophila S2 Gal4-VP16 UAS-luciferase, luminescence, 20 h; Potency, µM (series often up to 53.6 µM), inactives show at the highest dose activity, negative = inhibition, hits mostly inhibitors; 3.5% of 310,000 active;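 also: Gal4-VP16 expression switched on by copper sulfate through the metallothionein promoter; potency is read from the fitted curve at half-maximal effect; nearly all actives have a fitted effect of over 50% in size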
# * = called active by the depositor; ? = inconclusive; . = no result shown; [ ] = dose if it differs, or a comment. Unless noted, calls follow the shape of the dose curve; as a rule, active = well fitted curve in the direction sought with a large enough effect; inconclusive = small, poorly fitted or top-dose-only effect, or another doubt; inactive = no such curve, though single readings can be large; an effect the other way counts as inactive or inconclusive. % is scaled to controls: 0 for no effect and ±100 for the full control effect.
SMILES,ELG1 repair inh,RORg inh,IL-1B inflam inh,DT40 TDP1 CPT,DT40 TDP1 no CPT,VP16 counter
CCN(CC)C[C@@H](O)CN1CCCCc2nc(C)c(C)cc21,.,1.0%[10 µM],.,.,.,-8.1%[10 µM]
O=C(Cn1c(=O)n(CCc2c[nH]c3ccccc23)c(=O)c2cccnc21)Nc1ccccc1F,?,3.2%,-7.0,14.6µM*,23.1µM*,5.1%
COc1cc(O)c(C(CCN2CCOCC2)c2ccc3c(c2)OCO3)c(OC)c1 (stereo unspecified),-0.7%,4.5%,-23.3,?,?,4.5%
COc1ccc(CCNC(=O)c2ccc3c(c2)ncn3-c2ccc(C)cc2C)cc1OC,.,.,.,?,20.6µM*,.
COc1ccc(-c2n[nH]c(=S)n2-c2ccc(C)cc2)cc1OC,17.1%,15.8µM*,27.2,8.9%,-18.6%,?
O=S(=O)(Nc1ccc(O)c2ccccc12)c1ccc(Br)cc1,23.1µM*,-36.0%,.,.,.,-20.2%
Fc1ccc(-[n+]2nc(Nc3ccccc3)sc2-c2ccc(OCc3ccccc3)cc2)cc1,-17.3%,-38.3%,1.5,16.4µM*,23.1µM*,-15.0%
Cn1c(CC(=O)Nc2ccccc2F)nnc1SCC(=O)Nc1nccs1,-3.1%,-16.5%,10.8,3.4%,-14.6%,-1.8%
Cn1c(=O)c2c(nc(Br)n2C/C=N/NC(N)=S)n(C)c1=O,-7.2%,5.01µM*,.,20.6µM*,?,-26.1%
Cc1noc(C)c1-c1cc(N2CCN(C)CC2)ncn1,.,-0.4%,.,-12.3%,-0.9%,-1.0%
CCc1ccc(-c2[nH]nc3nc(-c4ccc(OC)cc4)cc(C(=O)NCCc4ccc(OC)c(OC)c4)c23)cc1,.,.,.,?,-29.6%,.
Cn1cccc1C(=O)N1CCC2(CCCN(C(=O)Nc3ccccc3)C2)CC1,.,2.2%,.,6.0%,0.1%,-4.5%
CCN(CC)Cc1c(O)ccc2c(=O)c(-c3ccccc3)coc12,22.7%,26.1%[1.91 µM],-12.2,9.2µM*,?,8.9%
Cc1ccc(NC(=O)c2cc(-c3cccs3)nc3ccccc23)nc1,?,-22.7%,?,23.1µM*,13µM*,20.8%
CCc1nc2c(OCc3c(C)noc3C)cccn2c1N(C=O)Cc1ccccc1,.,.,0.0,?,20.6µM*,.
O=C1C(=O)c2c(C(=O)c3ccccc3)coc2-c2ccccc21,?,6.31µM*,?,3.26µM*,2.06µM*,3.55µM*
COCc1ccc(C(=O)NCC2(N3CCCCC3)CCCCC2)cc1,?,-4.9%,5.5,?,23.1µM*,-6.5%
COc1ccccc1CNC(=O)CCCn1c(=O)c2ccccc2n(Cc2ccccc2C#N)c1=O,.,.,.,25.9µM*,4.61µM*,.
CCN(CC)S(=O)(=O)c1cccc(-c2nnc(SCC#N)n2Cc2ccccc2)c1,?,43.5%,13.9,?,?,-11.5%
CN1OC[C@@H]2CN(Cc3ccccc3)[C@H](c3cccc(Oc4ccccc4)c3)C[C@@H]21,.,.,-8.9,25.9µM*,23.1µM*,.
CCOC(=O)C1=CCN(S(=O)(=O)c2ccccc2[N+](=O)[O-])C1c1ccc(C)cc1 (stereo unspecified),.,.,48.4,?,?,.
O=C(NCc1cc(Cl)cc(Cl)c1)c1ccc2nc([C@H]3C[C@H](O)[C@@H](CO)O3)[nH]c2c1,.,.,-1.6,-1.9%,-5.5%,.
Cn1cc(CN2CCN(c3ccc(Cl)cn3)CC2)c(-c2ccccc2F)n1,-6.0%,13.0%,?,?,?,-13.7%
COc1cc(S(=O)(=O)Nc2ccc3c(c2)C(=O)N(C)C3=O)ccc1NC(C)=O,?,.,1.5,-10.8%,-9.2%,.
CN(C)C(CNc1ncnc2sc3c(c12)CCCC3)c1ccco1 (stereo unspecified),4.8%,-14.8%,-11.4,?,23.1µM*,-0.7%
SMILES,ELG1 repair inh,RORg inh,IL-1B inflam inh,DT40 TDP1 CPT,DT40 TDP1 no CPT,VP16 counter
Cc1cc(C)n(CC(=O)NNC(=O)CC(C)c2ccccc2)n1 (stereo unspecified),?,.,-5.9,-5.8%,-12.1%,.
O=C(c1ccccc1)c1ccc(OCC(O)CN2CCOCC2)cc1 (stereo unspecified),.,.,-3.9,-6.2%,-23.2%,.
C[C@@H](C(=O)Cc1ccc2ccccc2c1)[C@@H]1C[C@@]1(C)[C@@H](NP(=O)(c1ccccc1)c1ccccc1)c1ccccc1,.,-9.8%,.,.,.,-2.5%
CC1=NN(C(=O)CCc2ccccc2)C(O)(c2ccncc2)C1 (stereo unspecified),17.8%,1.78µM*,-4.1,2.9%,16.8%,?
Cc1ccc(Oc2nnc(-c3ccccc3)c3ccccc23)cc1,12.4%,15.8%,-19.8,20.6µM*,?,-3.8%
O=C(NCc1ccccc1)c1cc(C2CCCN(C(=O)c3ccccc3)C2)on1 (stereo unspecified),.,.,-1.3,-24.4%,1.1%,.
COc1ccc(Nc2nc(-c3cccnc3)cs2)c(OC)c1,?,?,?,?,?,20.1%
Cc1cccc(C)c1NC(=O)Cn1nnc(S(=O)(=O)c2ccccc2)c1N,.,.,.,-14.1%,-4.2%,.
COCCSc1ccccc1C(=O)N1CCC(Cc2ccccc2)CC1,23.1µM*,0.5%,-53.8*,?,-27.3%,2.1%
CC1(C(=O)Nc2nccs2)CCN1C(=O)C1(c2ccccc2)CC1 (stereo unspecified),.,.,-11.8,-23.7%,-25.8%,.
CCOC(=O)c1cc(NC(=O)c2ccoc2C)cc(C(=O)OCC)c1,9.2µM*,5.0%,37.7,?,?,-11.3%
